Measurements reported in the supplement of paper PMC9477273.

What follows are compounds tested on DRIVER-selected RNA biosensor (aptazyme) pool (assay: maximum fold change of ribozyme cleavage across biosensor pool versus no-compound control; higher = stronger biosensor response (ligand inhibits cleavage)). Conditions: 10 µM.
Procedure: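 CleaveSeq: a pool of resynthesized hammerhead-ribozyme RNA biosensors (sTRSV scaffold with randomized loops, 1,730 sequences) was T7-transcribed at 37 °C for 15-30 min with a single compound at 10 µM. Cleaved and uncleaved products were counted by NGS, and fold change of cleavage was computed against the DMSO-only condition. The value is the maximum fold change of cleavage over all biosensors in the pool. About 255 compounds were tested individually.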

Compound | maximum fold change
Cc1nn2c(-c3ccncc3)nnc2c2ccccc12 | 10.8
CC(C)c1ccc(C2c3c(-c4ccccc4O)n[nH]c3C(=O)N2CCCO)cc1 (stereo not given) | 2.85
COc1cc(-c2nc3n(n2)C(c2ccncc2)C(C(N)=O)=C(C)N3)cc(OC)c1OC (stereo not given) | 2.35
Cc1ccc(CNc2nc3ccc(C)cc3n3cnnc23)cc1 | 2.77
Cc1ccc(CS(=O)Cc2ccc(C(=O)NC(C)C)o2)cc1 (stereo not given) | 1.84
Cc1cc(C2C(=O)c3ccccc3C2=O)nc2ccccc12 | 11.3
Cc1cc(C)c(Cn2c(C)c(CNCc3cccc(Cl)c3)c(C(=O)O)c2C)c(C)c1 | 1.74
COc1cccc(C(=O)/C=C2/Nc3ncc(Br)cc3NC2=O)c1 | 5.23
c1cc(-c2nc3cc(Oc4ccc5[nH]c(-c6ccncc6)nc5c4)ccc3[nH]2)ccn1 | 14.3
COc1ccc(-c2cc(-c3nc4c5c(ncn4n3)CCC5)n[nH]2)cc1 | 1.38
O=C(NCc1cccc(Cl)c1)c1cnc2ccccn2c1=O | 7.03
O=C1Nc2cc(C(=O)N3CCN(c4ccco4)CC3)ccc2N/C1=C\C(=O)c1ccc(Cl)cc1 | 5.38
O=C(CCc1ccccc1)N1CCC(c2ccccc2)C1 (stereo not given) | 1.79
COc1ccc(C=C2C(=O)c3ccccc3C2=O)cc1O | 4.65
COC(=O)/C(C#N)=C/c1c(Oc2ccccc2Cl)nc2ccccn2c1=O | 3.58
Cc1c(CNC(C)CCc2ccccc2)c(C(=O)O)c(C)n1Cc1cccc(Cl)c1 (stereo not given) | 4.02
Cc1ccc(-c2noc(CCC(=O)Nc3cc(C)ccn3)n2)cc1 | 2.17
CCOC(=O)C1=C(C)Nc2nc(-c3cccs3)nn2C1c1ccc(C#N)cc1 (stereo not given) | 1.85
N=C1/C(=C\c2ccc(Br)cc2)C(=O)N=C2SC(N3CCOCC3)=NN12 | 2.79
CCOC(=O)c1sc2nc(C)nc(NCc3ccccc3OC)c2c1C | 4.59

Compound | maximum fold change
CC1(C)CC(=O)C(=Cc2c[nH]c3ccccc23)C(=O)C1 | 2.44
N#C/C(=Cc1c(Oc2cccc(c2)C)nc2n(c1=O)cccc2)/c1nc2c([nH]1)cccc2 | 7.83
Cc1ccc(C)c(Cn2c(C)c(CNCCCN3CCCC3=O)c(C(=O)O)c2C)c1 | 2.12
Cc1[nH]c2ccccc2c1/C=C1\C(=N)N2N=C(N3CCC(C)CC3)SC2=NC1=O | 3.17
COc1ccc(/C=C2N=C(c3ccc(Cl)c(Cl)c3)OC2=O)cc1 | 2.84
O=C(c1cc(-c2ccccc2)n[nH]1)N1CCn2c1nc1ccccc12 | 5.17
COc1ccccc1OCCCn1cccc1/C=C1\C(=N)N2N=C(N3CCOCC3)SC2=NC1=O | 2.03
CCOC(=O)c1cc(-c2ccc(C)cc2)n(CC(=O)NC(C)CC)c1C (stereo not given) | 2.38
CCCCNCc1c(C(=O)O)c(C)n(Cc2cc(C)ccc2C)c1C | 2.79
Cc1cccc(-c2nc3n(n2)C(c2ccccc2Cl)C2=C(CC(C)(C)CC2=O)N3)c1 (stereo not given) | 1.83
O=C(NCCCc1ccccc1)C1CCN(c2nnc(N3CCCC3=O)s2)CC1 | 3.05
COc1ccc(C2=NN(CCC(=O)N3CCCCC3)C(=O)CC2)cc1 | 4.11
CC1CCN(S(=O)(=O)c2ccc3c(ccn3CC(=O)NCc3ccc(OC(C)C)cc3)c2)CC1 | 2.62
COc1ccc(CCNC(=O)c2nnc(Cc3ccc(Cl)cc3Cl)o2)cc1OC | 2.09
CC1CCN(c2ncnc3sc4c(c23)CCC(C)C4)CC1 (stereo not given) | 3.18
Cc1ccc(OCC(=O)N(Cc2ccccc2F)C2CCS(=O)(=O)C2)cc1C (stereo not given) | 2.91
N#C/C(=Cc1c(Oc2ccc(c(c2)C)Cl)nc2n(c1=O)cccc2)/C(=O)N1CCCCC1 | 2.6
N#C/C(=Cc1c(Oc2ccc(cc2)Br)nc2n(c1=O)cccc2)/C(=O)NC1CCCCC1 | 2.99
COCCNC(=O)c1ccc(CS(=O)Cc2ccc(Cl)cc2)o1 (stereo not given) | 3.58
CCOC(=O)c1cnc2c(C)c(Cl)ccc2c1NCc1ccco1 | 6.11
